Measured values published in PubChem BioAssay AID1159580 (chemical genetic matrix, 2015).
Out of some 5,500 compounds screened, about 2,000 (36%) were called active. Inconclusive results (about 18%) are left out. Cut-off read from the data, not from the text of the source: active = normalized growth mostly below about 0.91 (no sharp cut-off); inconclusive = no clear call, values can overlap the other calls; inactive = mostly above about 0.92. Some of the results follow.

Assay: chemical genetic growth profiling, strain panel (AID 1159580);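 note: tested at 20 µM; growth read once vehicle control cultures reached saturation at 30 °C; 1 = growth at the plate median or of vehicle wells; lower values mean less growth of the strain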
Settings: S. cerevisiae deletion strains, growth OD

Measured: normalized growth

Clc1ccc(CO/N=C(/Cn2ccnc2)c2ccc(Cl)cc2Cl)c(Cl)c1
active: locus YAL021C, strain ccr4, stronger effect = lower value 0.0719 | locus YAL026C, strain drs2, stronger effect = lower value 0.066 | locus YAL030W, strain snc1, stronger effect = lower value 0.062 | locus YBL061C, strain skt5, stronger effect = lower value 0.0675 | locus YBR009C, strain hhf1, stronger effect = lower value 0.0713 | locus YBR023C, strain chs3, stronger effect = lower value 0.0703 | locus YBR171W, strain sec66, stronger effect = lower value 0.084 | locus YBR231C, strain swc5, stronger effect = lower value 0.0712 | locus YBR279W, strain paf1, stronger effect = lower value 0.0663 | locus YCL011C, strain gbp2, stronger effect = lower value 0.0641 | locus YCL016C, strain dcc1, stronger effect = lower value 0.0718 | locus YCL069W, strain vba3, stronger effect = lower value 0.0674 | locus YCR088W, strain abp1, stronger effect = lower value 0.0653 | locus YDL005C, strain med2, stronger effect = lower value 0.0803 | locus YDL040C, strain nat1, stronger effect = lower value 0.0648 | locus YDR001C, strain nth1, stronger effect = lower value 0.0642 | locus YDR069C, strain doa4, stronger effect = lower value 0.07 | locus YDR137W, strain rgp1, stronger effect = lower value 0.106 | locus YDR159W, strain sac3, stronger effect = lower value 0.103 | locus YDR195W, strain ref2 0.146 | locus YDR297W, strain sur2, stronger effect = lower value 0.0626 | locus YDR334W, strain swr1, stronger effect = lower value 0.0671 | locus YDR335W, strain msn5, stronger effect = lower value 0.0633 | locus YDR392W, strain spt3, stronger effect = lower value 0.0807 | locus YEL003W, strain gim4, stronger effect = lower value 0.0579 | locus YEL037C, strain rad23, stronger effect = lower value 0.0606 | locus YEL061C, strain CIN8 (second series), stronger effect = lower value 0.0642 | locus YER015W, strain faa2, stronger effect = lower value 0.0705 | locus YER016W, strain bim1, stronger effect = lower value 0.0699 | locus YER111C, strain swi4, stronger effect = lower value 0.0753 | locus YER155C, strain BEM2 (second series), stronger effect = lower value 0.104 | locus YFR010W, strain ubp6, stronger effect = lower value 0.0725 | locus YGL167C, strain pmr1, stronger effect = lower value 0.0799 | locus YGL173C, strain kem1, stronger effect = lower value 0.0926 | locus YGL227W, strain vid30, stronger effect = lower value 0.067 | locus YGL240W, strain doc1, stronger effect = lower value 0.108 | locus YGL253W, strain hxk2, stronger effect = lower value 0.0581 | locus YHR013C, strain ard1, stronger effect = lower value 0.111 | locus YHR027C, strain rpn1, stronger effect = lower value 0.0678 | locus YHR030C, strain SLT2, stronger effect = lower value 0.11 | locus YHR079C, strain IRE1, stronger effect = lower value 0.138 | locus YHR142W, strain chs7, stronger effect = lower value 0.0783 | locus YJL092W, strain hpr5, stronger effect = lower value 0.0639 | locus YJL095W, strain BCK1 (second series), stronger effect = lower value 0.0624 | locus YJL095W, strain BCK1, stronger effect = lower value 0.119 | locus YJL115W, strain asf1, stronger effect = lower value 0.076 | locus YJL129C, strain trk1, stronger effect = lower value 0.0899 | locus YJL154C, strain vps35, stronger effect = lower value 0.0641 | locus YJL164C, strain tpk1, stronger effect = lower value 0.0663 | locus YJL166W, strain qcr8, stronger effect = lower value 0.0665 | locus YJL187C, strain SWE1, stronger effect = lower value 0.0662 | locus YJR066W, strain TOR1, stronger effect = lower value 0.016 | locus YKL160W, strain elf1, stronger effect = lower value 0.0739 | locus YKR026C, strain gcn3, stronger effect = lower value 0.0685 | locus YKR091W, strain srl3, stronger effect = lower value 0.0651 | locus YLL001W, strain dnm1, stronger effect = lower value 0.0676 | locus YLL026W, stronger effect = lower value 0.0627 | locus YLL041C, strain sdh2, stronger effect = lower value 0.0619 | locus YLR027C, strain aat2, stronger effect = lower value 0.0637 | locus YLR113W, strain HOG1, stronger effect = lower value 0.138 | locus YLR221C, strain rsa3, stronger effect = lower value 0.0614 | locus YLR258W, strain gsy2, stronger effect = lower value 0.0647 | locus YLR262C, strain YPT6 (second series), stronger effect = lower value 0.0952 | locus YLR320W, strain mms22, stronger effect = lower value 0.0852 | locus YLR342W, strain FKS1, stronger effect = lower value 0.0731 | locus YLR357W, strain rsc2, stronger effect = lower value 0.13 | locus YLR370C, strain arc18, stronger effect = lower value 0.0687 | locus YLR384C, strain iki3, stronger effect = lower value 0.0679 | locus YML120C, strain ndi1, stronger effect = lower value 0.0632 | locus YMR058W, strain fet3, stronger effect = lower value 0.0659 | locus YMR125W, strain sto1, stronger effect = lower value 0.0799 | locus YMR129W, stronger effect = lower value 0.0624 | locus YMR205C, strain PFK2, stronger effect = lower value 0.104 | locus YMR231W, strain pep5, stronger effect = lower value 0.205 | locus YNL071W, strain lat1, stronger effect = lower value 0.0653 | locus YNL183C, strain NPR1, stronger effect = lower value 0.0338 | locus YNL209W, strain ssb2, stronger effect = lower value 0.0716 | locus YNL248C, strain rpa49, stronger effect = lower value 0.0816 | locus YNL322C, strain KRE1 (second series), stronger effect = lower value 0.0683 | locus YNR049C, strain mso1, stronger effect = lower value 0.0594 | locus YOR001W, strain rrp6, stronger effect = lower value 0.0749 | locus YOR070C, strain gyp1, stronger effect = lower value 0.0664 | locus YOR080W, strain dia2, stronger effect = lower value 0.0735 | locus YOR083W, strain WHI5, stronger effect = lower value 0.0763 | locus YOR106W, strain vam3, stronger effect = lower value 0.0782 | locus YOR231W, strain MKK1, stronger effect = lower value 0.116 | locus YOR265W, strain rbl2, stronger effect = lower value 0.0668 | locus YOR270C, strain vph1, stronger effect = lower value 0.112 | locus YOR290C, strain snf2, stronger effect = lower value 0.0669 | locus YPL051W, strain arl3, stronger effect = lower value 0.0756 | locus YPL078C, strain atp4, stronger effect = lower value 0.08 | locus YPL106C, strain sse1, stronger effect = lower value 0.105 | locus YPL240C, strain hsp82, stronger effect = lower value 0.0633 | locus YPL256C, strain CLN2, stronger effect = lower value 0.139
